The results in this text go back to ChEMBL document CHEMBL1961873, “Compounds: GSK PKIS; Assays: Nanosyn kinase panel” (2012).

Assay [1] deals with Rho-associated protein kinase 1 (Homo sapiens) (UniProt Q13464). Particulars: at 1 µM.
Assay [2] deals with Rho-associated protein kinase 2 (Homo sapiens) (UniProt O75116). The conditions noted are these: at 0.1 µM.
For assay [3] the target is unchanged. Particulars: at 1 µM.
Assay [4] deals with Ribosomal protein S6 kinase alpha-1 (Homo sapiens) (UniProt Q15418). The conditions noted are these: at 0.1 µM.
Ribosomal protein S6 kinase alpha-1 (Homo sapiens), sequence (Q15418 whole entry): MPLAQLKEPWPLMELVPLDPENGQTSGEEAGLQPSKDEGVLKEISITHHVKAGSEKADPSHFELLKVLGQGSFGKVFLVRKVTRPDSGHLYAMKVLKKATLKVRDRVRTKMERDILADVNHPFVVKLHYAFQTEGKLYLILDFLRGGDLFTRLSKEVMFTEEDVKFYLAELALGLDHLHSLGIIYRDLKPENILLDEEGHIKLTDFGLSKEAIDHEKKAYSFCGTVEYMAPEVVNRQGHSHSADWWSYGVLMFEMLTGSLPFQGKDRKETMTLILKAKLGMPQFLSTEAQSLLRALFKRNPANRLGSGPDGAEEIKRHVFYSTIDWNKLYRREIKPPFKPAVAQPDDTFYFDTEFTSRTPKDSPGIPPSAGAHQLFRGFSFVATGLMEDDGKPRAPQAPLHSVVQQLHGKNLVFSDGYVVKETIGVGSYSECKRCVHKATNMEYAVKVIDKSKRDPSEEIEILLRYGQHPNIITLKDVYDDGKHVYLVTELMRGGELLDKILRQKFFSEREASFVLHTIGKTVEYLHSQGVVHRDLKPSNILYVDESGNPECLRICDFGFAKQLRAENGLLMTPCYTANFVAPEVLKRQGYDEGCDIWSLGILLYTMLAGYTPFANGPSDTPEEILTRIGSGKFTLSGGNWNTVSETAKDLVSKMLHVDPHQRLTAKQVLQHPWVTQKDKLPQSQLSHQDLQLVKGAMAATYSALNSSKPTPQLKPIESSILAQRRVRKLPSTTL
Assay [5] shares this target. The conditions noted are these: at 1 µM.
For assay [6], the target named is Ribosomal protein S6 kinase alpha-3 (Homo sapiens) (UniProt P51812). Particulars: at 0.1 µM.
Assay [7] has the same target. Particulars: at 1 µM.
Assay [8] deals with Ribosomal protein S6 kinase alpha-2 (Homo sapiens) (UniProt Q15349). Particulars: at 0.1 µM.
Ribosomal protein S6 kinase alpha-2 (Homo sapiens), sequence (Q15349 whole entry): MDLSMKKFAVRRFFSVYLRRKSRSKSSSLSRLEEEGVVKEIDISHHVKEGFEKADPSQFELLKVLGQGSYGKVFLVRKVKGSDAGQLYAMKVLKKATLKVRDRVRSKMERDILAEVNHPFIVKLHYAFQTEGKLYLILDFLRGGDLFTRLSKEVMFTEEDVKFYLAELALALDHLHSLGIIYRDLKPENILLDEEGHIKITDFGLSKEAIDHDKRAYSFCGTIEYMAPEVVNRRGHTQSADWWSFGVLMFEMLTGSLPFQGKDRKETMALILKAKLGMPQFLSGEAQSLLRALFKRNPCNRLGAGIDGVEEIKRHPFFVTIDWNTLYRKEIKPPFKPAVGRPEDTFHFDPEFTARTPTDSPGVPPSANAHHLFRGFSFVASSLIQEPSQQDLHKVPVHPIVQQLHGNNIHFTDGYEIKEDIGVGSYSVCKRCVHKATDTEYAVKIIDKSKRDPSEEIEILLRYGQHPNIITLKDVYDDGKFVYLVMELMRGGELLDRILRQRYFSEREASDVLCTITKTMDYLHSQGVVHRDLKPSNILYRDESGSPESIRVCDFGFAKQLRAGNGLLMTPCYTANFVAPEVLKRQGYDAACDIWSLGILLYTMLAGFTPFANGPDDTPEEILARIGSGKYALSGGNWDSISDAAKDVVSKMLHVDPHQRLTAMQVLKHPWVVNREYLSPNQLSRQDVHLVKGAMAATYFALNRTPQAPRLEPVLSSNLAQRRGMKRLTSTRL
Assay [9] shares this target. Particulars: at 1 µM.
Assay [10] has as its target Ribosomal protein S6 kinase alpha-6 (Homo sapiens) (UniProt Q9UK32). Particulars: at 0.1 µM.
Assay [11] has the same target. The conditions noted are these: at 1 µM.
In assay [12] the target is T1, Serine/threonine-protein kinase Sgk1 (Homo sapiens) (UniProt O00141).
T1 sequence (whole entry): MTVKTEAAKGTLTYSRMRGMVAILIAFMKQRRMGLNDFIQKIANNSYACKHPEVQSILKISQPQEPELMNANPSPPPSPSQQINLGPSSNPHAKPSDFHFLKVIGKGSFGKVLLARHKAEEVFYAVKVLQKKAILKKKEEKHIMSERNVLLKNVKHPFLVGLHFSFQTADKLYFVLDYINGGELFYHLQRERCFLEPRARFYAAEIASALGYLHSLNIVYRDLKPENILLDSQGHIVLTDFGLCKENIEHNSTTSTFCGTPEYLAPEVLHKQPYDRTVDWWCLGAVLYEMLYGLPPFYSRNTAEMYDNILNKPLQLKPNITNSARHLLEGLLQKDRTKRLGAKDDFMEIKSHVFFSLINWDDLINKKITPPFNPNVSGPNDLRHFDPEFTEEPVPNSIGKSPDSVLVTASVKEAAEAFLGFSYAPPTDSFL
Particulars: at 0.1 µM.

The target of assay [13] is T1, Serine/threonine-protein kinase Sgk1 (Homo sapiens). Particulars: at 1 µM.
Assay [14] deals with T2, Serine/threonine-protein kinase Sgk2 (Homo sapiens) (UniProt Q9HBY8).
T2 sequence (whole entry): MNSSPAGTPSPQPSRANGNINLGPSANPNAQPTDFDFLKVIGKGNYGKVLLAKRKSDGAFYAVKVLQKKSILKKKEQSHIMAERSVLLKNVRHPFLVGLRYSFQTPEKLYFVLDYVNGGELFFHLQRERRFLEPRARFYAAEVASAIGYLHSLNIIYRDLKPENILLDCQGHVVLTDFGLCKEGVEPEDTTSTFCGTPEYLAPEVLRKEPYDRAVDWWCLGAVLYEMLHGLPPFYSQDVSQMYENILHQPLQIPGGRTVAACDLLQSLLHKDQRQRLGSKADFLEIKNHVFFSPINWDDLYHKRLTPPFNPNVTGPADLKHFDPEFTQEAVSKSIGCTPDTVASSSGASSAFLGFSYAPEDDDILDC
Particulars: at 0.1 µM.

For assay [15], the target named is T2, Serine/threonine-protein kinase Sgk2 (Homo sapiens). Particulars: at 1 µM.
For assay [16], the target named is T3, Serine/threonine-protein kinase Sgk3 (Homo sapiens) (UniProt Q96BR1).
T3 sequence (whole entry): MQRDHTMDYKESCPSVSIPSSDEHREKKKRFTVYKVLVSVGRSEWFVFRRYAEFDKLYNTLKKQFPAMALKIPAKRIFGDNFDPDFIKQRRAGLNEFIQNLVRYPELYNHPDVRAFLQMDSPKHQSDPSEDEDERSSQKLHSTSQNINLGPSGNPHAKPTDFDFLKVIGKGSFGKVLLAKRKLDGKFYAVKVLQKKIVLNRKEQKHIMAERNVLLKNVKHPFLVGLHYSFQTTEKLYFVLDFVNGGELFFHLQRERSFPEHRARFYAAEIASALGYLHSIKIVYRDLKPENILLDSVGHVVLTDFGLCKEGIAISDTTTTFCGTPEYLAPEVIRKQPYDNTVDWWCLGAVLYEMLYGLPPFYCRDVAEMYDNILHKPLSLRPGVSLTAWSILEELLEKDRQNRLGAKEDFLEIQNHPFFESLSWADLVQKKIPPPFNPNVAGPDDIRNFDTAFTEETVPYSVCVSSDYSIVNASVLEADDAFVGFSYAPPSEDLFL
Particulars: at 0.1 µM.

The target of assay [17] is T3, Serine/threonine-protein kinase Sgk3 (Homo sapiens). Particulars: at 1 µM.
For assay [18], the target named is 5'-AMP-activated protein kinase catalytic subunit alpha-1 (Homo sapiens) (UniProt Q13131). The conditions noted are these: at 0.1 µM.
5'-AMP-activated protein kinase catalytic subunit alpha-1 (Homo sapiens), sequence (Q13131 whole entry, looked up): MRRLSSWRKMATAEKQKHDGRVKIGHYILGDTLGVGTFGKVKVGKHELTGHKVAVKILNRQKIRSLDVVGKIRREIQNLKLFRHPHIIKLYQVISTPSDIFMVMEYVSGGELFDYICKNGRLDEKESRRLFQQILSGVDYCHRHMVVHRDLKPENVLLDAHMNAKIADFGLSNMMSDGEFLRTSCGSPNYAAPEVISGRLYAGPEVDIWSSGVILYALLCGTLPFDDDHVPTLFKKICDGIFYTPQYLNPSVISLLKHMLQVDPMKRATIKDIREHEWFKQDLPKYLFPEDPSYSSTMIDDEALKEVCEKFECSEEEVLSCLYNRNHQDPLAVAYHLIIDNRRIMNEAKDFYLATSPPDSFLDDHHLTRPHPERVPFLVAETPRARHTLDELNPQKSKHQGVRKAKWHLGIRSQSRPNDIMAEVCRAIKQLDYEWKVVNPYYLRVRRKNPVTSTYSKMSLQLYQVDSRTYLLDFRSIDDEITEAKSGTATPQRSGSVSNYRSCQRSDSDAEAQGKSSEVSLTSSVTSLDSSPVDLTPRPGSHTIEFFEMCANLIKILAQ
For assay [19] the target is unchanged. Particulars: at 1 µM.
The target in assay [20] is 5'-AMP-activated protein kinase catalytic subunit alpha-2 (Homo sapiens) (UniProt P54646). Particulars: at 0.1 µM.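 Note: mean inhibition measured on the AMPK complex of alpha2, beta1 and gamma1 subunits.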
5'-AMP-activated protein kinase catalytic subunit alpha-2 (Homo sapiens), sequence (P54646 whole entry, looked up): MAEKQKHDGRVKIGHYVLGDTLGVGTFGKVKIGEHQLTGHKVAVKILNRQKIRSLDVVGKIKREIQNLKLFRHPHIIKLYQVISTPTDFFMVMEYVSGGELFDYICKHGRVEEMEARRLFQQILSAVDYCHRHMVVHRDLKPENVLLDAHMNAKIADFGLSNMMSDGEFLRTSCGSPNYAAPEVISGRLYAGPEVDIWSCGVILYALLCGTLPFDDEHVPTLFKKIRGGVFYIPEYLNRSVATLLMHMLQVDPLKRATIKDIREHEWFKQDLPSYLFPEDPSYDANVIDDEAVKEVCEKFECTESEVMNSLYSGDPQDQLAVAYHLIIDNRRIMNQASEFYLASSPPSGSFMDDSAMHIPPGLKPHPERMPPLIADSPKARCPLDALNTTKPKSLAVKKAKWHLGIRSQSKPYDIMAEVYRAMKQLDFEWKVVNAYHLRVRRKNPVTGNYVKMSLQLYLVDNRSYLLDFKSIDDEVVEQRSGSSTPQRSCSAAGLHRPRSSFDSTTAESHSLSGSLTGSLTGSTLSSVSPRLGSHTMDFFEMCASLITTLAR

The structures appear in SMILES notation.

Ribosomal protein S6 kinase alpha-6 (Homo sapiens), sequence (Q9UK32 whole entry): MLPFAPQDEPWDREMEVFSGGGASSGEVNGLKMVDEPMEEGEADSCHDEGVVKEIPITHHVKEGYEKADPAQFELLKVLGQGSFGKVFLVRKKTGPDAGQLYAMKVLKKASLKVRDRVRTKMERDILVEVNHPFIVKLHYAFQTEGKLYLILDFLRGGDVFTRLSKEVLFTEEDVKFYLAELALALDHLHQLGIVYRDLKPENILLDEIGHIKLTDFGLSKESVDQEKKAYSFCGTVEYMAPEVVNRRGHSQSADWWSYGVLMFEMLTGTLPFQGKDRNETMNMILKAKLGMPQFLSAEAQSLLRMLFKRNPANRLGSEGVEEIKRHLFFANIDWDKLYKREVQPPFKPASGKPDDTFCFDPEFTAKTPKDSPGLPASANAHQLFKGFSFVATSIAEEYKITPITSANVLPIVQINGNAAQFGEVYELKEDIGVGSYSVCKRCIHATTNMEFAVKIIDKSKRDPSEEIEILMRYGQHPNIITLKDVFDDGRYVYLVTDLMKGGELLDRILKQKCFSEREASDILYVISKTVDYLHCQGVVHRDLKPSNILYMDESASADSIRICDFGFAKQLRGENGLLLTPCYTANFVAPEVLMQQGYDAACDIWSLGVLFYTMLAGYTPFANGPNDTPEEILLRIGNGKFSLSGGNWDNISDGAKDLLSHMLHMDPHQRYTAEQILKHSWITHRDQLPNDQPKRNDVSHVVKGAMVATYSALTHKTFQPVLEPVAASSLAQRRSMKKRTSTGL
Rho-associated protein kinase 1 (Homo sapiens), sequence (Q13464 2-1354 limits assumed): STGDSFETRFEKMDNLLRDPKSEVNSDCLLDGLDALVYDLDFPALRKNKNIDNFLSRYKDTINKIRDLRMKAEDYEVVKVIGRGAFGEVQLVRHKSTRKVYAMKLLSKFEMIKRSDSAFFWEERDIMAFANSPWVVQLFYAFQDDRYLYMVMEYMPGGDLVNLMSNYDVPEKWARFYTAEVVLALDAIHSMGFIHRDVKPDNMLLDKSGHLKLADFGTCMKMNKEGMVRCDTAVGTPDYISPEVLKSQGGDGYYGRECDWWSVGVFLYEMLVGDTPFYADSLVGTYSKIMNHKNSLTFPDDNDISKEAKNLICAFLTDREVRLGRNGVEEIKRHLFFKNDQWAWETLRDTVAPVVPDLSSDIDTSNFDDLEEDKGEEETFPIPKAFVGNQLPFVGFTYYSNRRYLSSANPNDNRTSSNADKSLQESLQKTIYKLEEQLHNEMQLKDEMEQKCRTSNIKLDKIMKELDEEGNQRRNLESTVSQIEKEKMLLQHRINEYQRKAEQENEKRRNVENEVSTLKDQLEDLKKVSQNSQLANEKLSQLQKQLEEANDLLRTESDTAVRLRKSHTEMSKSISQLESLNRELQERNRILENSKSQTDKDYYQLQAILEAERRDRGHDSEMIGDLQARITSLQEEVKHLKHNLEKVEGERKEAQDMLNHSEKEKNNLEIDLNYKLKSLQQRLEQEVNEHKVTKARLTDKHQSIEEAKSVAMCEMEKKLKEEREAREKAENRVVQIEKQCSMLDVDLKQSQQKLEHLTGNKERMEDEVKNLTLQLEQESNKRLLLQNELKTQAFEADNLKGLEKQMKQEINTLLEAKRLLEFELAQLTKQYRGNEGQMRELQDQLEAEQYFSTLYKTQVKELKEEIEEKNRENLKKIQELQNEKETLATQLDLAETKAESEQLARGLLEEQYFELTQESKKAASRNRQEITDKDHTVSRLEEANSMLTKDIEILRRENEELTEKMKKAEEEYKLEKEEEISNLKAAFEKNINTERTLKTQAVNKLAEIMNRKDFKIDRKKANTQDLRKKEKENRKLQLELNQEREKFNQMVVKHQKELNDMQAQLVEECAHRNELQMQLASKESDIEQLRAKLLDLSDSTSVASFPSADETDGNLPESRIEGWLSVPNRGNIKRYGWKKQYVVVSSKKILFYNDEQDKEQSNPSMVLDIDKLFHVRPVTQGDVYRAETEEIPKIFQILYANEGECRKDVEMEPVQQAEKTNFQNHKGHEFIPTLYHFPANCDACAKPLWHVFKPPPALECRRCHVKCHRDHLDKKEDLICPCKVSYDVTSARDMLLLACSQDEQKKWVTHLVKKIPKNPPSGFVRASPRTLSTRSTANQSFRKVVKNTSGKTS

As for `CNC(=O)c1cncc(/C=C/c2c(C)cccc2C)c1`, the inhibition in [1] was 0.33%; in [2] it was 1.01%; in assay [3] it was 1.34%; in assay [4] it was 1.16%; in [5], 0.45%; in assay [6], 0.6%. For the same compound, the inhibition in [7] is -0.28%; in assay [8], 1.22%; in assay [9], 0.63%; in assay [10] it was 0.47%; in assay [11], 0.69%; in [12], 0.67%. In addition, the inhibition in assay [13] was 2.02%; in assay [14], 5.07%; in [15], -3.14%; in [16], -1.1%; in [17], 0.16%; in assay [18], -0.07%. For the same compound, the inhibition was 0.48% in [19] and -4.03% in assay [20].
On to `O=C1NC(=O)C(c2cccc(Cl)c2)=C1Nc1ccc(Cl)c(C(=O)O)c1`, for which the inhibition in assay [1] amounted to 0.78%; in assay [2] it was 1.95%; in assay [3], 4.98%; in assay [4] it was 1.51%; in assay [5], 2.92%; in assay [6] it was 1.25%. Further, the inhibition stood at 1.6% in assay [7]; 1.79% in assay [8]; 1.6% in [9]; 1.24% in assay [10]; 3.09% in assay [11]; 3.35% in assay [12]. For the same compound, the inhibition in [13] was 8.21%; in [14], 0.84%; in assay [15] it was 3.07%; in [16] it was 2.77%; in assay [17], 4.64%; in [18], 3.69%. Moreover, the inhibition was 3.89% in assay [19] and -0.69% in assay [20].
In the case of `O=C1Nc2ccccc2/C1=C/Nc1ccc(-n2cncn2)cc1`, the inhibition in assay [1] was 1.71%; in assay [2], 3.63%; in assay [3], 7.17%; in assay [4] it was 2.06%; in assay [5] it was 10.9%; in assay [6] it was 2.37%. The inhibition in [7] came out at 8.64%; in [8], 3.38%; in assay [9] it was 14.2%; in assay [10], 3.31%; in assay [11], 11.4%; in assay [12], 5.81%. Also, the inhibition in assay [13] was 29.2%; in [14] it was 3.56%; in [15] it was 10.9%; in assay [16] it was 4.57%; in [17], 8.06%; in assay [18], 5.93%. Moreover, the inhibition in [19] turned out to be 19.3%; in assay [20] it was 3.9%.
In the case of `CCc1nccc2c1nc(-c1nonc1N)n2CC`, the inhibition in assay [1] came to 11.5%; in [2], 1.91%; in assay [3] it was 17%; in assay [4], 5.37%; in [5], 35.2%; in assay [6], 2.22%. Also, the inhibition is 15.6% in [7]; 3.79% in [8]; 26.9% in [9]; -0.93% in [10]; 0.92% in assay [11]; 0.21% in [12]. The inhibition in [13] was 3.23%; in assay [14], 0.23%; in assay [15], 9.51%; in [16] it was 2.62%; in [17] it was 7.73%; in assay [18] it was 1%. The inhibition in assay [19] is -1.23%; in assay [20] it was -1.43%.
Consider `c1ccc(-c2n[nH]cc2-c2ccnc(-c3ccc(OCCN4CCOCC4)cc3)c2)nc1`, for which the inhibition in assay [1] is 2.14%; in [2], -0.2%; in assay [3], -1.4%; in assay [4], 0.42%; in assay [5], -1.3%; in assay [6], 0.55%. In addition, the inhibition in assay [7] was 0.57%; in assay [8], -0.89%; in assay [9], -0.56%; in [10], -0.33%; in assay [11] it was -0.39%; in assay [12], 5.23%. For the same compound, the inhibition in assay [13] is 3.03%; in assay [14], 3.23%; in [15], -0.68%; in assay [16], 3.83%; in assay [17] it was 4.03%; in assay [18], 0.65%. The inhibition is -0.75% in assay [19] and 6.57% in [20].
As for `COc1cccc(/C=N/Nc2ncnc3c2cnn3-c2cccc(OC)c2)c1`, the inhibition in assay [1] turned out to be 3.6%; in assay [2], 2.65%; in [3], 3.61%; in assay [4] it was 1.05%; in [5], 0.75%; in assay [6] it was 0.86%. The inhibition in [7] amounted to 1.4%; in assay [8] it was 1.64%; in [9] it was 2.21%; in [10], 0.2%; in assay [11], 1.54%; in assay [12], 1.88%. For the same compound, the inhibition was 1.38% in assay [13]; 1.32% in assay [14]; 2.15% in [15]; 2.71% in assay [16]; 2.43% in assay [17]; 1.52% in assay [18]. The inhibition in assay [19] is 2.74%; in assay [20], 5.39%.
